For 15 compounds, inhibition results are on record in PubChem BioAssay.

SMILES strings stand for the structures. The list shows a part of the results. Activity calls are given as the source filed them. Rule as the data show it: active = inhibition above about 19%; inactive = the rest.

The assay concerns T-cell receptor (TCR)-CD3 interaction, human. As to the kind of experiment: blockers of TCR binding to CD3 – biochemical, fluorescence, TAMRA-labeled TCR probe, confirmation (AID 652036). The settings on record: TAMRA-labeled TCR probe fluorescence binding assay; at 9.4 µM; hits give high values.
The inhibition is the share of the control response that was lost under treatment. On to `CN1CCN(/N=C/c2ccc(C#N)cc2)CC1`, for which the inhibition was 2.78% (inactive). In the case of `CCOc1ccc(-n2c(O)c(/C=N/Nc3nnc(C)c(=O)[nH]3)c3ccccc3c2=O)cc1` it was 26% (active); in that of `CNS(=O)(=O)c1ccc2c(c1)[nH]c(=S)n2C`, 10.3% (inactive); in that of `Cc1ccc(O)c(/C=N/NC(=O)COc2ccc3c(C)cc(=O)oc3c2)c1`, 46.1% (active). Regarding `COc1ccccc1C(=O)NNC(=O)c1ccc(NC(=O)c2ccccc2)cc1`, the inhibition is 35.5% (active). As for `O=C(Nc1cccc(-c2nc3ccccc3[nH]2)c1)c1ccc(C(=O)Nc2cccc(-c3nc4ccccc4[nH]3)c2)cc1`, the figure is 10.8% (inactive). As for `Cc1ccc(-c2nn(-c3ccccc3)cc2/C=C/C(=O)Nc2cccc(S(N)(=O)=O)c2)cc1`, the figure is 48.1% (active); as for `COc1ccccc1C(=O)NNC(=O)CCN1C(=O)/C(=C\c2ccccc2)SC1=S`, 9.19% (inactive); as for `CCOCC(=O)NCc1ccc2c(c1)cc(C)n2C`, 6.18% (inactive).

With `COc1ccc(Br)cc1C(=O)NC(=S)Nc1cc(-c2nc3ccccc3[nH]2)ccc1C`, the inhibition is 34.4% (active).

Regarding `COc1ccc(NS(=O)(=O)c2cc(NC(=O)/C=C/c3cc(OC)c(OC)c(OC)c3)ccc2N2CCCCC2)cc1`, the inhibition is 29.4% (active). Take `COc1cc(C(=O)NCC2(c3ccccc3)CCCC2)ccc1OC(C)C`: the inhibition is 2.19% (inactive). In the case of `COc1ccc(/C(=N\O)c2nccc3cc(OC)c(OC)cc23)cc1OC` it was 15.5% (inactive); in that of `Cc1cc(C(=O)CCC(=O)NNC(=O)c2ccccc2O)c(C)s1`, 11.4% (inactive). Take `COc1ccc(CC(=O)N/N=C/c2cc([N+](=O)[O-])cc(Br)c2O)cc1`: the inhibition was 40% (active).
